Experimental data published in PubChem BioAssay AID460 (PCMD, 2006).
The campaign covered roughly 58,000 compounds. About 100 (0.17%) were called active. No stated cut-off is given here; in the data, active means inhibition above about 45%; inactive means the rest. For the sample, actives were picked, then their nearest neighbours and some compounds at random. Where a SMILES comes first, the peptide text is derived from it. The star is where a group is joined. Bz = O=C(c1ccccc1)*

Molecular target: Procathepsin L (Homo sapiens) (UniProt P07711)
Assay: inhibitors of human cathepsin L, biochemical (AID 460);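 further: 0% = enzyme with no compound and 100% = no enzyme blank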
Settings: purified cathepsin L, fluorogenic substrate, fluorescence; active compounds read high;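 tested at 10 µM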

Chain of Procathepsin L (Homo sapiens) (P07711 114-288 limits assumed): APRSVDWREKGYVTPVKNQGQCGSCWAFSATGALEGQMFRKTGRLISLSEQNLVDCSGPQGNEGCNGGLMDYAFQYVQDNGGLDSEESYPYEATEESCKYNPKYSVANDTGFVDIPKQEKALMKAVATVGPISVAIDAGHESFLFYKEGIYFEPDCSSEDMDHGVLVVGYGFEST
Chain of Procathepsin L (Homo sapiens) (P07711 292-333 limits assumed): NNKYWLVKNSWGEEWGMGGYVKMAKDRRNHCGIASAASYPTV

inhibition, inactive:
CN(Cc1ccccc1)Cc1ccccc1F 6.62%
CCOC(=O)c1c(C)nc(-c2ccccc2)nc1NC(=O)C(C)C 22.7%
Cn1c(/C(C#N)=C2/CCCCCN2)nc2ccccc21 -2.23%
O=C(CS(=O)(=O)c1cn(Cc2cccc(F)c2)c2ccccc12)N1CCCCC1 17.3%
CCOCCOC(=O)C1=C(C)N(C)C(=O)NC1c1ccccc1F (stereo not given) -0.79%
CCOc1ccc(C(=O)Nc2ccncc2)cc1 21.4%
Cn1c(=O)c2cn(-c3cccc4ccccc34)cc2n(C)c1=O 6.9%
O=C(c1ccc2c(c1)N(Cc1ccc(F)cc1)C(=O)CS2)N1CCOCC1 -0.56%
CC(C)c1ccc(OCC(O)Cn2cnc3ccccc32)cc1 (stereo not given) -5.57%
CCOc1cc(C)c(Cl)cc1S(=O)(=O)n1nnc2ccccc21 3.04%
c1ccc(-n2ncc3c2ncn2c(C4CCCCC4)nnc32)cc1 1.98%
O=C(c1ccccc1)c1ccc2nc(N3CCCCC3)c3nncn3c2c1 -3.17%
CCC(=O)Nc1ccc(C(=O)CSc2nnc(CNc3ccc(Cl)cc3)o2)cc1OC 9.8%
O=C(CCCC(=O)N(CC(=O)NC1CCCC1)Cc1ccccc1Cl)Nc1ccccn1 9.21%
Cc1cc2cc(CNC(=O)c3ccc(S(=O)(=O)N4CCOCC4)cc3)ccc2[nH]1 4.06%
C=CCNC(=O)c1ccc(C)c(Br)c1 21.6%
Cc1cc(NC(=O)CCC2COc3ccccc3O2)no1 (stereo not given) 0.43%
CCCC(=O)N1c2ccccc2NC2=C(C(=O)CCC2)C1c1ccc(F)cc1 (stereo not given) 3.55%
CC1=NC2(CCCc3c2no[n+]3[O-])N(O)C1(C)C (stereo not given) 1.32%
CCOC(=O)c1cc2c(n(-c3ccc(C)cc3)c1=O)CCCC2=O -1.99%
O=C(NC(Cc1ccccc1)C(=O)N1CCCC1C(=O)O)c1ccccc1 (stereo not drawn) (Bz-Phe-Pro-OH; configuration not given here) 17.6%
Cc1cc(C)c(C(=O)CN2C(=O)CCC2=O)cc1C 5.02%
CCCCOc1ccc(-c2ncc(C(=O)OCC)c(N)n2)cc1 4.53%
C=CCn1c2ccccc2c2nnc(SC(CC)C(=O)Nc3nc(C)c(C(=O)OCC)s3)nc21 (stereo not given) -6.76%
Cc1ccc(S(=O)(=O)n2nc(OC(=O)C(C)(C)C)cc2N)cc1 9.62%
